Assay [1] is described as follows: ATG_GLI_CIS: Attagene CIS-FACTORIAL HepG2 Assay for human Zinc Finger Protein GLI1 (AID 2282945). The settings on record: HepG2, Attagene cis-factorial reporter mRNA, GLI element; actives raise or lower the signal. The essentials:
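Bidirectional curve fits relative to DMSO, using reporter mRNA levels from RT-PCR plus capillary electrophoresis. Cells were HepG2 transiently carrying cis-regulated reporter constructs, harvested 24 h after dosing.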

For assay [2], the target named is Bile acid receptor (Homo sapiens) (UniProt Q96RI1). Briefly: ATG_IR1_CIS: Attagene CIS-FACTORIAL HepG2 Assay for human Nuclear Receptor Subfamily 1 Group H Member 4 (NR1H4), IR1 submotif (AID 2282946). The settings on record: IR1 reporter transcription, actives raise or lower the signal. Put shortly:
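Cells (human HepG2) carry transiently transfected cis-promoter reporter transcription units. Compounds are incubated 24 h, total RNA is reverse-transcribed and amplified, and labelled fragments are resolved by capillary electrophoresis. Curves use DMSO as baseline.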

Assay [3] can be described thus: ATG_GRE_CIS: Attagene CIS-FACTORIAL HepG2 Assay for human Glucocorticoid Response Elements (GRE) (AID 2282947). The settings on record: HepG2 GRE cis-reporter, Attagene multiplex mRNA; actives raise or lower the signal. Put shortly:
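Transient MRTU transfection of human HepG2 liver cells; cis-regulated reporters report endogenous factors. 24 h dosing → RNA isolation → RT-PCR → 6-FAM primer extension → HpaI cut → CE fragment analysis. Bidirectional fit, DMSO negative control.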

A short description of assay [4]: ATG_ISRE_CIS: Attagene CIS-FACTORIAL HepG2 Assay for human Interferon Regulatory Factor 1 (IRF1) binding to an Interferon-Stimulated Response Element (ISRE) (AID 2282948). The settings on record: HepG2 ISRE cis-reporter (Attagene), mRNA transcription readout; actives raise or lower the signal. The essentials: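 Quantitation relies on labelled RT-PCR fragments separated by capillary electrophoresis. Human HepG2 cells bearing cis-promoter reporter constructs were treated 24 h; DMSO served as baseline for bidirectional fitting.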

Assay [5] in a line: ATG_M_32_CIS: Attagene CIS-FACTORIAL HepG2 Assay for M32 Transcription Factor (Internal Marker) (AID 2282949).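 Further: background control marker of the multiplexed CIS panel rather than a real target.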 Conditions: HepG2 Attagene cis-factorial M32 reporter, mRNA; actives raise or lower the signal. The essentials: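 HepG2 cells transiently transfected with multiplexed cis-regulated reporter units, dosed 24 h. Reporter mRNA quantified by RT-PCR, 6-FAM labelling, HpaI digestion and capillary electrophoresis; bidirectional fit vs DMSO.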

The nature of assay [6]: ATG_M_06_CIS: Attagene CIS-FACTORIAL HepG2 Assay for M06 Transcription Factor (Internal Marker) (AID 2282950). The settings on record: HepG2 Attagene CIS-FACTORIAL M06 internal marker reporter; actives raise or lower the signal. The essentials:
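Fluorescence-labelled RT-PCR products from cis-promoter reporter units, cut with HpaI and resolved by capillary electrophoresis, give the signal. Cells are human HepG2, dosed for 24 h. Serves as background control, fitted relative to DMSO.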

Assay [7] concerns the target Hepatocyte nuclear factor 6 (Homo sapiens) (UniProt Q9UBC0). Briefly: ATG_HNF6_CIS: Attagene CIS-FACTORIAL HepG2 Assay for human Hepatocyte Nuclear Factor 6 (HNF6) (AID 2282952). Conditions: HepG2 Attagene cis-factorial HNF6 reporter transcription; actives raise or lower the signal. The essentials: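 Reporter mRNA induction or loss in HepG2 after 24 h exposure; transient cis-MRTU transfection; fragments quantified by capillary electrophoresis; bidirectional analysis, DMSO as negative control.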

The target in assay [8] is Heat shock factor protein 1 (Homo sapiens) (UniProt Q00613). Briefly: ATG_HSE_CIS: Attagene CIS-FACTORIAL HepG2 Assay for human Heat Shock Transcription Factor 1 (HSE) (AID 2282953). The settings on record: HepG2 HSE cis-reporter, Attagene RNA transcription; actives raise or lower the signal. Put shortly:
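After a 24 h incubation with test chemical, transfected HepG2 cells were harvested for RNA; reporter transcripts were measured by RT-PCR and capillary electrophoresis. Values reflect gain or loss of signal relative to DMSO.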

Assay [9] in a line: ATG_MRE_CIS: Attagene CIS-FACTORIAL HepG2 Assay for human Metal Responsive Element (MRE) (AID 2282954). Conditions: HepG2 MRE cis-reporter transcription, Attagene multiplex; actives raise or lower the signal. Put shortly:
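Transient MRTU transfection of HepG2 (FuGene 6); 24 h dosing; total RNA → oligo(dT) RT, PCR, 6-FAM primer extension, HpaI cut, CE. Bidirectional fit vs DMSO.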

In assay [10] the target is Hypoxia-inducible factor 1-alpha (Homo sapiens) (UniProt Q16665). Briefly: ATG_HIF1a_CIS: Attagene CIS-FACTORIAL HepG2 Assay for human Hypoxia Inducible Factor 1 (HIF1A) (AID 2282951). The settings on record: HepG2 Attagene cis-factorial HIF1a reporter transcription; actives raise or lower the signal. The essentials: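 RT-PCR/capillary electrophoresis fluorescence readout of reporter transcripts from endogenous-TF-driven cis elements in transfected HepG2 cells, 24 h exposure; activity fitted in both directions against DMSO controls.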
Hypoxia-inducible factor 1-alpha (Homo sapiens), sequence (Q16665 whole entry, looked up): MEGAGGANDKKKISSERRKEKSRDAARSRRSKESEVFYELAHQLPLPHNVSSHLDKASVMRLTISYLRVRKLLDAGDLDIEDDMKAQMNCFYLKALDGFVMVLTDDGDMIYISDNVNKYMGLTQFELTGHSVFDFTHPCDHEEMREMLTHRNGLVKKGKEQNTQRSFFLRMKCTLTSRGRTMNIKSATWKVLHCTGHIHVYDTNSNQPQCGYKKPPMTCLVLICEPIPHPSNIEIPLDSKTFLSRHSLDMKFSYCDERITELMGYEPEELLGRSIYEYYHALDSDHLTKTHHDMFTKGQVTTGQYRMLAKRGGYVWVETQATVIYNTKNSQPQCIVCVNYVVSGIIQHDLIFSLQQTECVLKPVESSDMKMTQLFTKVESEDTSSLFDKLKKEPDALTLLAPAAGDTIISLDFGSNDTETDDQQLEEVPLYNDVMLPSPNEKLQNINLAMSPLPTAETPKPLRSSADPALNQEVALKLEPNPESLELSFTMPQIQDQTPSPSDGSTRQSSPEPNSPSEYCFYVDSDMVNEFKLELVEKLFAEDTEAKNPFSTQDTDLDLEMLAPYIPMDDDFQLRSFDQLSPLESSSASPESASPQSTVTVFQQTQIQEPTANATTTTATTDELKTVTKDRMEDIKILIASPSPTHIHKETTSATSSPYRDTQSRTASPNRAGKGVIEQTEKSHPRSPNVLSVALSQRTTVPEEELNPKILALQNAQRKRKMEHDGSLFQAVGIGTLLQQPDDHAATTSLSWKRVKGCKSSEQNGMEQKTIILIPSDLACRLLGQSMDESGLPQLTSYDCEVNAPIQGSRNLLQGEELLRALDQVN

Activity calls are given as the source filed them. How the source made its calls: active means hit-call score of the fitted dose curve at least 0.9, where 1 is the maximum; inactive means score below 0.9.

Bile acid receptor (Homo sapiens), sequence (Q96RI1 whole entry, looked up, the tested form may be a part): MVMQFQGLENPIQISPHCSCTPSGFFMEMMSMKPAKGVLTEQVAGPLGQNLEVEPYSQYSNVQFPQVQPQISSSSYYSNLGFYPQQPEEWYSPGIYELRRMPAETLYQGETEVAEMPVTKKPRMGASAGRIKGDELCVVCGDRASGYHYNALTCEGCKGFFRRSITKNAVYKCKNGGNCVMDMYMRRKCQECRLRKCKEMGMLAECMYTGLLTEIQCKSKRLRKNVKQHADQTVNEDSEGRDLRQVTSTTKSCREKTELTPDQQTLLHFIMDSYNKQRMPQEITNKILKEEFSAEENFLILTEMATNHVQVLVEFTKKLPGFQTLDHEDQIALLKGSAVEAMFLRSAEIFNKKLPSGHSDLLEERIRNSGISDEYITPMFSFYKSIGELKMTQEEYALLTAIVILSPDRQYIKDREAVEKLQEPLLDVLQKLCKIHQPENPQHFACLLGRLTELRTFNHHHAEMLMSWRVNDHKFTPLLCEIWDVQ
Hepatocyte nuclear factor 6 (Homo sapiens), sequence (Q9UBC0 whole entry, looked up, the tested form may be a part): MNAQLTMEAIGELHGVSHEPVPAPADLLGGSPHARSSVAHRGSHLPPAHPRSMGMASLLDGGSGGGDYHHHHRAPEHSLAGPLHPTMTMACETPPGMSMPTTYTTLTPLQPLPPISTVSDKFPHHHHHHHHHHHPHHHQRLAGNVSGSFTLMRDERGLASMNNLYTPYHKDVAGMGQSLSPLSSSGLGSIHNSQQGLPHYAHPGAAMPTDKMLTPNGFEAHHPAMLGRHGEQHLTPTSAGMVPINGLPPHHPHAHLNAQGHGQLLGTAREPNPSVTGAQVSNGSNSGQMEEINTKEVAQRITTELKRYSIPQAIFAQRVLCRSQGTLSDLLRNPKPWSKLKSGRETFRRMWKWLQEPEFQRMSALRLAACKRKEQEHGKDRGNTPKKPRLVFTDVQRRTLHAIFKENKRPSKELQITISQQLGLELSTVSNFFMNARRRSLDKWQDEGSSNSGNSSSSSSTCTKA
Heat shock factor protein 1 (Homo sapiens), sequence (Q00613 whole entry, looked up): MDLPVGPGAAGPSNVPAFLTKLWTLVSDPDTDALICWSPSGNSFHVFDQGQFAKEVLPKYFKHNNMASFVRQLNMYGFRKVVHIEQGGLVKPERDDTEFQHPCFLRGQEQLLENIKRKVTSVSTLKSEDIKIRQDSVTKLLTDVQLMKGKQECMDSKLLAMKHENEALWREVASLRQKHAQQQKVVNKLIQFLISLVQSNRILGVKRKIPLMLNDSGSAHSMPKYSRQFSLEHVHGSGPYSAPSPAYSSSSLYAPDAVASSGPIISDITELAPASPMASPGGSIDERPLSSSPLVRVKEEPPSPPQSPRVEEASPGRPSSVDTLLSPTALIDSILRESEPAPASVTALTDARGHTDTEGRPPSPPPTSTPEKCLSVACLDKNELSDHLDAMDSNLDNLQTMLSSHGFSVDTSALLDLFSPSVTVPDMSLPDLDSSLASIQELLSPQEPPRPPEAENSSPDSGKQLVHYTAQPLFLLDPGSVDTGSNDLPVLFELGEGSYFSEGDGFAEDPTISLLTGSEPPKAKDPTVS

Turning to `O=C(O)C1C(C(=O)O)C2(Cl)C(Cl)=C(Cl)C1(Cl)C2(Cl)Cl` (stereo not drawn), the compound was called inactive in assay [1], in assay [2], in assay [3], in [4], in assay [5] and in assay [6]. Besides, the result in [7], in assay [8] and in [9] was inactive.

`Cn1[nH]nnc1=S`: the compound was classed as inactive in [1], in assay [2], in assay [3], in assay [4], in [5] and in [6]. The call in assay [7], in [8] and in assay [9] was inactive.

For the compound `O=[N+]([O-])c1ccc(Cl)c(Cl)c1`, the call in assay [1], in assay [2], in [3], in assay [4], in assay [5] and in [6] was inactive. In addition, the compound was classed as inactive in [7], in assay [8] and in [9].

In the case of `CC(C)(C)N(NC(=O)c1ccc(Cl)cc1)C(=O)c1ccccc1`, the result in assay [1], in [2], in assay [3], in [4], in [5] and in [6] was inactive. The call in assay [7], in [8] and in [9] was inactive.

As to `CCOc1ccc(C(C)(C)COCc2cccc(Oc3ccccc3)c2)cc1`, the outcome in assay [1], in assay [2], in assay [3], in assay [4], in [5] and in assay [6] was inactive. Further, the outcome in [10], in [7] and in assay [9] was inactive.

Consider `O=P(Oc1ccccc1)(Oc1ccccc1)Oc1ccccc1`, for which the AC50 in assay [1] is 53.3 µM (active); in [2], 26.6 µM (active); in [4] it was 33.4 µM (active); in assay [8], 53.4 µM (active); in assay [9], 33.4 µM (active). For the same compound, the compound was called inactive in [3], in assay [5], in [6] and in assay [7].

Regarding `OCC(F)(F)OC(F)(F)C(F)(F)OC(F)(F)C(F)(F)OC(F)(F)CO`, the compound was called inactive in assay [1], in [2], in assay [3], in assay [4], in assay [5] and in assay [6]. Moreover, the compound was called inactive in assay [7], in assay [8] and in assay [9].

As for `COC(N)=O`, the call in [1], in [2], in [3], in assay [4], in [5] and in assay [6] was inactive. Also, the compound was classed as inactive in assay [7], in [8] and in assay [9].

With `CCCCc1ccc(O)cc1`, the compound was classed as inactive in assay [1], in assay [2], in [3], in assay [4], in [5] and in assay [6]. Moreover, the result in [7] and in assay [9] was inactive. In addition, in [10], the concentration at half-maximal activity (AC50) was 164 µM (active).

As to `Cc1c([N+](=O)[O-])cc2c(c1[N+](=O)[O-])C(C)(C)CC2(C)C`, the compound was called inactive in assay [1], in assay [2], in [3], in assay [4], in [5] and in [6]. Further, the result in assay [10], in assay [7] and in assay [9] was inactive.

As to `CO/N=C(/C(=O)OC)c1ccccc1COc1ccccc1C`, the result in [1], in [2], in [3], in assay [4], in [5] and in assay [6] was inactive. For the same compound, the outcome in [7] was inactive. Besides, the concentration at half-maximal activity (AC50) was 150 µM (active) in assay [8] and 100 µM (active) in assay [9].

Consider `CCN(CC)C1CCCCC1`, for which the call in [1], in assay [2], in [3], in [4], in [5] and in assay [6] was inactive. Besides, the compound was classed as inactive in [10], in assay [7] and in assay [9].

On to `N#Cc1cc([N+](=O)[O-])ccc1N`, for which the outcome in assay [1], in [2], in [3], in [4], in [5] and in [6] was inactive. Further, the call in [10], in assay [7] and in assay [9] was inactive.

On to `FC(F)(F)c1ccc(Cl)cc1`, for which the outcome in assay [1], in assay [2], in assay [3], in assay [4], in assay [5] and in assay [6] was inactive. For the same compound, the compound was called inactive in assay [7], in assay [8] and in assay [9].

On to `c1nc[nH]n1`, for which the compound was called inactive in assay [1], in assay [2], in [3], in [4], in assay [5] and in assay [6]. In addition, the outcome in [7], in [8] and in assay [9] was inactive.

`CC1=C(C(=O)Nc2ccccc2)S(=O)(=O)CCO1`: the compound was called inactive in [1], in [3], in [5] and in [6]. Moreover, the AC50 in [2] was 58.6 µM (active); in assay [4], 30.2 µM (active); in assay [10], 27.2 µM (active); in assay [7], 45.4 µM (active); in assay [9], 9.73 µM (active).

`CCCCOCC1CO1` (stereo not drawn): the compound was classed as inactive in [1], in assay [2], in assay [3], in [4], in [5] and in assay [6]. The outcome in [10], in assay [7] and in assay [9] was inactive.

For the compound `CCCCN(CCCC)N=O`, the result in assay [1], in assay [2], in assay [3], in assay [4], in [5] and in [6] was inactive. Also, the result in assay [10], in assay [7] and in [9] was inactive.

With `CNC(=O)Oc1ccc(N(C)C)c(C)c1`, the call in [1], in [2], in [3], in assay [4], in assay [5] and in [6] was inactive. Moreover, the compound was called inactive in assay [10], in assay [7] and in [9].

In the case of `CC(O)C#N` (stereo not drawn), the compound was called inactive in assay [1], in assay [2], in assay [3], in [4], in assay [5] and in [6]. Also, the call in assay [7], in assay [8] and in [9] was inactive.

With `CC1(C)CN=C(NN=C(/C=C/c2ccc(C(F)(F)F)cc2)/C=C/c2ccc(C(F)(F)F)cc2)NC1`, the call in [1], in assay [3], in [6] and in assay [10] was inactive. The AC50 in [2] is 6.99 µM (active); in assay [4], 18.4 µM (active); in assay [5], 17.4 µM (active); in assay [7], 17.3 µM (active); in assay [9], 6.34 µM (active).

For the compound `CC(C)(C)c1ccccc1OP(=O)(Oc1ccccc1)Oc1ccccc1`, the outcome in assay [1], in assay [3], in assay [5], in assay [6], in [10] and in [7] was inactive. Further, the call in assay [9] was inactive. The AC50 in [2] is 26.5 µM (active); in assay [4], 50.2 µM (active).

`Nc1ccc([N+](=O)[O-])cc1Cl`: the compound was classed as inactive in assay [1], in [2], in assay [3], in assay [4], in assay [5] and in assay [6]. The compound was called inactive in [10], in assay [7] and in assay [9].

On to `OCC(F)(F)OC(F)(F)C(F)(F)OC(F)(F)CO`, for which the compound was called inactive in [1], in assay [2], in assay [3], in [4], in assay [5] and in assay [6]. The result in assay [7], in assay [8] and in assay [9] was inactive.

For `CCCCN(CC)C(=O)SCCC`, the compound was called inactive in [1], in assay [2], in assay [3], in assay [4], in assay [5] and in assay [6]. Moreover, the outcome in [10], in assay [7] and in assay [9] was inactive.

Consider `COP(=O)(O)OC`, for which the outcome in assay [1], in assay [2], in [3], in [4], in assay [5] and in assay [6] was inactive. The call in assay [7], in [8] and in assay [9] was inactive.

In the case of `O=C(CBr)OCc1ccccc1`, the call in [1], in assay [2], in [3], in assay [4], in assay [5] and in [6] was inactive. The compound was called inactive in assay [7], in [8] and in [9].

These data come from PubChem BioAssay (EPA / NIEHS).
